Our source for the Percent Effect values is ChEMBL document CHEMBL3988442, “University of Dundee, Small-Polar-MMV Screening Library” (2021).

Structures are written as SMILES. For some assays here: Results with a measured potency or affinity are listed apart.

Common to all, as to design: scale not given: direction of the effect not stated beside the values
For test [1], the target named is Protein translocase subunit SecA (Escherichia coli (strain K12)) (UniProt P10408). The test can be described thus: Assay to Identify E. coli SecA ATPase Inhibitors. In kind it is functional. Conditions: 30 µM.
Protein translocase subunit SecA (Escherichia coli (strain K12)), sequence (P10408 whole entry): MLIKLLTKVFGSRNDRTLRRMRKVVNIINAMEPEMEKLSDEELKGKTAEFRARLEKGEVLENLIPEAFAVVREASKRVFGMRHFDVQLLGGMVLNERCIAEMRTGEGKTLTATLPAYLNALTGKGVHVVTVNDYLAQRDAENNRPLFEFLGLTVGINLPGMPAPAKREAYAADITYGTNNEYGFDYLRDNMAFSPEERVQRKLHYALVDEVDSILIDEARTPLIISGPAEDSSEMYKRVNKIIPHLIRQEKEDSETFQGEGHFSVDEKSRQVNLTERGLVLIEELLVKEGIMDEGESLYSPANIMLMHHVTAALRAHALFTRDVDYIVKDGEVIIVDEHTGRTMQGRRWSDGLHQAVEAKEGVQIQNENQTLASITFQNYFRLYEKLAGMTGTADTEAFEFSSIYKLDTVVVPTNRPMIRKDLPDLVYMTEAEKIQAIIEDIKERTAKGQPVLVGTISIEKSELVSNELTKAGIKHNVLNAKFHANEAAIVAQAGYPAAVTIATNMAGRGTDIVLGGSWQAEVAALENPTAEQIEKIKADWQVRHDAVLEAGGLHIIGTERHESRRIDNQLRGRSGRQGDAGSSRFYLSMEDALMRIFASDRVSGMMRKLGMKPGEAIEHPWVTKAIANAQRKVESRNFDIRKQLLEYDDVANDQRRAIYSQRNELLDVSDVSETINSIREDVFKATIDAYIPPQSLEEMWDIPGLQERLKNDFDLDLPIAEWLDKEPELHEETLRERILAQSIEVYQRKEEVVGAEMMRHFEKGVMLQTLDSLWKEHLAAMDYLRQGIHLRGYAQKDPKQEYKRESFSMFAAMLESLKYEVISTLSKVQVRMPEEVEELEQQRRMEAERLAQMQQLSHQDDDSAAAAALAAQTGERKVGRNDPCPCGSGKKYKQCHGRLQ
The target of test [2] is T1, Ubiquitin-activating enzyme e1, putative (Leishmania donovani (strain BPK282A1)) (UniProt E9BSI1).
T1 sequence (whole entry): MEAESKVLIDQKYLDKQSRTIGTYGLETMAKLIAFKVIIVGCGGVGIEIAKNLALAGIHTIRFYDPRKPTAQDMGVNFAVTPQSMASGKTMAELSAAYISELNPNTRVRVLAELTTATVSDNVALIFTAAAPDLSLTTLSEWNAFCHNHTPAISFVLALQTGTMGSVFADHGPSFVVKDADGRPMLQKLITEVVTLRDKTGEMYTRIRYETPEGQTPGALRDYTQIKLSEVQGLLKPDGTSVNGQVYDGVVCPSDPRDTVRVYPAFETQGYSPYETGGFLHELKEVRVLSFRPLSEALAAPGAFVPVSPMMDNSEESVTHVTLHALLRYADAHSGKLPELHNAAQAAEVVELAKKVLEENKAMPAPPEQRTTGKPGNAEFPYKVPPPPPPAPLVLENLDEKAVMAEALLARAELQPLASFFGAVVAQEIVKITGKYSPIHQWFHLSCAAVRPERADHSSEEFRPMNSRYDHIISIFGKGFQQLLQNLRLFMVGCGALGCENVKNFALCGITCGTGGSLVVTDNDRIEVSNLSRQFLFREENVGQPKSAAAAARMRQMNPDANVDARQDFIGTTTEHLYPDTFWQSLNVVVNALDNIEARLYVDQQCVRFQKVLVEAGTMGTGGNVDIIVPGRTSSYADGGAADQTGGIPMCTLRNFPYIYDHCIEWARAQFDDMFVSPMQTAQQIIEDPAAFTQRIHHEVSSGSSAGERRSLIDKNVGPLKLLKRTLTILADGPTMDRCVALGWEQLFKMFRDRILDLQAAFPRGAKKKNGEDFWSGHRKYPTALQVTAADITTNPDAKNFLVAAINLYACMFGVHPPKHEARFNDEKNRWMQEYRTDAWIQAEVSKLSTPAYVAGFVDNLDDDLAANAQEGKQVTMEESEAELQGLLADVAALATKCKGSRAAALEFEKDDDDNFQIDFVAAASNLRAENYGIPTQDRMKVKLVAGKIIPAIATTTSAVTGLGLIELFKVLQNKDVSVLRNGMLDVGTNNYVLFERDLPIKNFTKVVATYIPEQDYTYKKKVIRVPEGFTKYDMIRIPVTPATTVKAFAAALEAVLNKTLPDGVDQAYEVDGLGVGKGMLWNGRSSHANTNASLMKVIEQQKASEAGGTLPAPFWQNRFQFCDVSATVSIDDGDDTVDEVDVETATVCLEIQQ
The test can be described thus: Leishmania donovani Ubiquitin Activating Enzyme (LdE1). In kind it is functional. Conditions: 30 µM.

Test [3] concerns the target AMP-activated protein kinase, AMPK (Homo sapiens) (UniProt P54646+O43741+P54619+Q9UGJ0+Q9Y478+Q13131+Q9UGI9). The test can be described thus: AMP-dependent Kinase enzyme assay. An in vitro enzyme assay that detects ADP turnover that is directly proportional to AMPK activity. This uses naive AMPK that is activated during the assay with MK-8722. Conditions: 30 µM. In kind it is functional.

Test [4] deals with Sialic acid-binding Ig-like lectin 9 (Homo sapiens) (UniProt Q9Y336). The test is described as follows: Hs-Siglec9 ALPHAscreen SOP 20170721. The conditions noted are these: 10 µM.
Sialic acid-binding Ig-like lectin 9 (Homo sapiens), sequence (Q9Y336 whole entry): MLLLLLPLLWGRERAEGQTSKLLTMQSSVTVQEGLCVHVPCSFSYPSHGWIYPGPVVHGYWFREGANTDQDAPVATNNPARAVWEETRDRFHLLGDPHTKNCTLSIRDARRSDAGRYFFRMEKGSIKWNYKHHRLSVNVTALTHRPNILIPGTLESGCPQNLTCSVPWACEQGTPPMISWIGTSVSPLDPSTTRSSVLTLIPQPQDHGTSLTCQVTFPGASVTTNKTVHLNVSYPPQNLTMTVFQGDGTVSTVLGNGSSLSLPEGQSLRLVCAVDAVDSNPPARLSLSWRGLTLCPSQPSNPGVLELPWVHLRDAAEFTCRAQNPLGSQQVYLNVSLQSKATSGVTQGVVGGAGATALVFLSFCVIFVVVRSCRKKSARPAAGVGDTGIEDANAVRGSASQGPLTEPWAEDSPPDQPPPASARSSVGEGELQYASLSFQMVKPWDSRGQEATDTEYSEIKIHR
For the next test, the system named is Trypanosoma cruzi. The test is described as follows: Trypanosoma cruzi phosphomannomutase and mannose-1-phosphate guanylyltransferase assay. In kind it is functional. The conditions noted are these: 10 µM.
In test [5] the target is T2, Arginase-2, mitochondrial (Homo sapiens) (UniProt P78540).
T2 sequence (whole entry): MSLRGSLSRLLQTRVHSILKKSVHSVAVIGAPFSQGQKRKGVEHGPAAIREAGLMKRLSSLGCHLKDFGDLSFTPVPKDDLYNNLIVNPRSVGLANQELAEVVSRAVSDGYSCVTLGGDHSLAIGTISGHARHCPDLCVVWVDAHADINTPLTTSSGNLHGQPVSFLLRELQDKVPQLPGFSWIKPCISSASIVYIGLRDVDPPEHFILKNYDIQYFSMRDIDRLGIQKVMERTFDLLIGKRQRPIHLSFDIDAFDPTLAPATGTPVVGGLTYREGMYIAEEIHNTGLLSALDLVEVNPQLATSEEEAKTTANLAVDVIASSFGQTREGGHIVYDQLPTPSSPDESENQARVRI
The test can be described thus: in vitro enzyme assay to detect the production of urea directly proportional to the activity of Arginase II. Note: in the data most compounds retested in dose-response had high values. In kind it is functional. The conditions noted are these: 33.3 µM.

Test [6] concerns the target T3, Proteasome subunit beta (Trypanosoma cruzi) (UniProt O96673).
T3 sequence (whole entry): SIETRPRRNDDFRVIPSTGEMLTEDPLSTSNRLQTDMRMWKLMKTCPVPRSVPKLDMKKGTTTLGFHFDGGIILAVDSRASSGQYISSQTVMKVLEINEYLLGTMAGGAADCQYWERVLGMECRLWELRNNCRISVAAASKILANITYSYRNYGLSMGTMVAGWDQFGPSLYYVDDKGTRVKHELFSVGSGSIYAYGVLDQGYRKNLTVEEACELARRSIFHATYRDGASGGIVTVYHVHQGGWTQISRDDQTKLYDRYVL
The test is described as follows: Trypanosoma cruzi proteasome chymotrypsin-like activity (TcProtChymo) assay. Note: in the data most compounds retested in dose-response had high values. The class given is functional. Conditions: 9.37 µM.

For a further test, the species on record is Homo sapiens. The test is described as follows: To identify inhibition of the IFN signalling (Jak-Stat) pathway via expression of an eGFP reporter gene under the control of an IFN-stimulated response element (ISRE) containing MxA promoter. In kind it is functional. The conditions noted are these: 30 µM. (A reporter such as luciferase makes a cellular process visible.)

The target of test [7] is T4, Tyrosyl-tRNA synthetase, putative (Trypanosoma cruzi (strain CL Brener)) (UniProt Q4DSP6).
T4 sequence (whole entry): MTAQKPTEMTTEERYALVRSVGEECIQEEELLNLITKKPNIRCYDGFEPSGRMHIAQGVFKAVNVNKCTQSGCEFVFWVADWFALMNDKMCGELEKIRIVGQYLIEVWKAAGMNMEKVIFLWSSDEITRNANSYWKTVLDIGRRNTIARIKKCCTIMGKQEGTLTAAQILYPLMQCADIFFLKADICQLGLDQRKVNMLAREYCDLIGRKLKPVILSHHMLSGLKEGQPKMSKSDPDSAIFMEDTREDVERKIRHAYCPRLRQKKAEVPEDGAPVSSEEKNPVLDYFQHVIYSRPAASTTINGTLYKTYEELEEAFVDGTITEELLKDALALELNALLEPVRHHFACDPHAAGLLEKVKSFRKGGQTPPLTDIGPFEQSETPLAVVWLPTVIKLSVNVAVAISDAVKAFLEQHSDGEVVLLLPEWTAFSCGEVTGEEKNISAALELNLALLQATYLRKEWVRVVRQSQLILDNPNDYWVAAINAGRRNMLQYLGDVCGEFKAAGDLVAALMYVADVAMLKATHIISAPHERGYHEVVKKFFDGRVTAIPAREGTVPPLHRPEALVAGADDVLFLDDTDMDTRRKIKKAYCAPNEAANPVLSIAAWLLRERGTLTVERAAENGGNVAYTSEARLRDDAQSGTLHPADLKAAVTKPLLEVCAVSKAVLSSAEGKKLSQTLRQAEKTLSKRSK
The test is described as follows: Trypanosoma cruzi tyrosyl tRNA synthetase (TcYRS) _High Tyrosine SOP. Note: in the data most compounds retested in dose-response had high values. The class given is functional. Conditions: 30 µM.

Test [8] deals with T4, Tyrosyl-tRNA synthetase, putative (Trypanosoma cruzi (strain CL Brener)). The test is described as follows: Trypanosoma cruzi tyrosyl tRNA synthetase (TcYRS) SOP. The conditions noted are these: 30 µM. In kind it is functional.
The target in test [9] is Chromo domain-containing protein 1 (Saccharomyces cerevisiae (strain ATCC 204508 / S288c) (Baker's yeast)) (UniProt P32657). The test is described as follows: ScCHD-1 Enzyme Inhibition Assay. Note: in the data most compounds retested in dose-response had high values. The class given is functional. Conditions: 30 µM.
Chromo domain-containing protein 1 (Saccharomyces cerevisiae (strain ATCC 204508 / S288c) (Baker's yeast)), sequence (P32657 whole entry, the tested form may be a part): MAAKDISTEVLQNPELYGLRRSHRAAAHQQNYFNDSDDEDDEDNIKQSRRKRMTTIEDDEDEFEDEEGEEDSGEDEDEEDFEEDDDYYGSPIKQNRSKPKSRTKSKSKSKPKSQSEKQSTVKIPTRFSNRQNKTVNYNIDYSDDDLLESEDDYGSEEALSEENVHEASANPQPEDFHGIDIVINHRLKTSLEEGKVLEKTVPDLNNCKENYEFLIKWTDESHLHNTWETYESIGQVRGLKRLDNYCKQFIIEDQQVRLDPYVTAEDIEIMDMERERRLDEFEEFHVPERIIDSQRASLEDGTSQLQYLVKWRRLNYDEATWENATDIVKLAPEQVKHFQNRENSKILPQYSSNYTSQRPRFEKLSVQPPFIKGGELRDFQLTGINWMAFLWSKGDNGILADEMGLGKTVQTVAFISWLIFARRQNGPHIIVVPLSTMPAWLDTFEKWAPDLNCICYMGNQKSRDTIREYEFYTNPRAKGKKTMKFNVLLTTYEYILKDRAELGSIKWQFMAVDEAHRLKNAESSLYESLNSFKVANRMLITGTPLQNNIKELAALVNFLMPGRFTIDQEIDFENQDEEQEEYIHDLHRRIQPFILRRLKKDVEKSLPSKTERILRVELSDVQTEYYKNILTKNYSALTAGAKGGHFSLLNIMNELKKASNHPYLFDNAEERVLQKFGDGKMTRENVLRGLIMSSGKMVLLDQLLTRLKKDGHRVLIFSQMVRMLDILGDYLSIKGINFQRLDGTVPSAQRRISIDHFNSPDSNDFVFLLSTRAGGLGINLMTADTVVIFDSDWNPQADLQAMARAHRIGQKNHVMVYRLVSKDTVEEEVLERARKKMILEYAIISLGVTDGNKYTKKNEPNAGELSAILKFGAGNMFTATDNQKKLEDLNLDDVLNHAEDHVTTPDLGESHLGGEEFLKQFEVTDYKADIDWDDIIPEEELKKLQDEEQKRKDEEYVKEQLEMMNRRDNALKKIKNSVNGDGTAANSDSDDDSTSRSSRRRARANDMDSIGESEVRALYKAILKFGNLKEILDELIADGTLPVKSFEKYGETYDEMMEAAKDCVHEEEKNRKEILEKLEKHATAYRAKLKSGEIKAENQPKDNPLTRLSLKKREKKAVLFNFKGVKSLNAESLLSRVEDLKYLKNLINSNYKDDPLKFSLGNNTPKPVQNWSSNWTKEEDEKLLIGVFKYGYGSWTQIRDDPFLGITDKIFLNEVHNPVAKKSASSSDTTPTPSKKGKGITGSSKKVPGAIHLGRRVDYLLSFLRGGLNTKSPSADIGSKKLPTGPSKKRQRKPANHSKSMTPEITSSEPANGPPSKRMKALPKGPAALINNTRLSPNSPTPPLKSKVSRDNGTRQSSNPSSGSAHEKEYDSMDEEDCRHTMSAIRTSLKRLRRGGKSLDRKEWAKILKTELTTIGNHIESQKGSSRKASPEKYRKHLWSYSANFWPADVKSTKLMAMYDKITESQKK

As for `CCc1ncc2c(n1)CN(Cc1nc(-c3ccccn3)no1)CC2`, the Percent Effect was -8.41% in test [1]; 15.8% in [2]; -29.3% in [3]; 15.4% in test [4]; 11.7% in the test with Trypanosoma cruzi; 1.44% in test [5]. The Percent Effect in [6] is 2.79%; in the test filed under Homo sapiens, -20.6%; in test [7], 15.3%; in test [8], 25.9%; in test [9], -10.3%.
Consider `CCc1cccc(OCC(=O)N2CCCC(n3cncn3)C2)c1` (stereo not given), for which the Percent Effect in test [1] is -5.42%; in [2] it was 13.5%; in test [3], 1.85%; in test [4] it was -1.09%; with Trypanosoma cruzi, -5.57%; in [5], 2%. In addition, the Percent Effect was 13% in [6]; 14.3% in the test listed under Homo sapiens; 5.42% in test [7]; 11.1% in [8]; -4.63% in test [9].
Consider `Cc1nc(CN2C[C@@H]3CN(C(=O)c4ccnnc4)C[C@@H]3C2=O)cs1`, for which the Percent Effect is -4.78% in [1]; 5.41% in [2]; 6.23% in test [3]; 4.54% in test [4]; -0.684% with Trypanosoma cruzi; 2.23% in test [5]. Also, the Percent Effect in [6] is 11.6%; in the test filed under Homo sapiens, -22.8%; in [7], 3.24%; in [8], 7.69%; in test [9], 4.63%.
For the molecule `CCC(=O)N(C)C1CCN(Cc2ncc(C)c(OC)c2C)CC1`, the Percent Effect in test [1] was -5.54%; in [2], 18.2%; in test [3] it was -1.36%; in test [4] it was -0.124%; in the test on Trypanosoma cruzi it was 2.25%; in test [5], 2.13%. Besides, the Percent Effect in test [6] was 18.9%; in the test filed under Homo sapiens, 16.3%; in test [7] it was 5.83%; in [8], 19.5%; in test [9] it was -7.08%.
As to `CCC(C)NC(=O)NCCCn1nc2ccccn2c1=O` (stereo not given), the Percent Effect in test [1] is -2.08%; in [2], 13.5%; in test [3], -4.74%; in test [4] it was -3.56%; in the test on Trypanosoma cruzi, 7.08%; in test [5] it was -3.61%. Moreover, the Percent Effect in test [6] was 16.4%; in the test filed under Homo sapiens, -114%; in test [7], 1.48%; in test [8], 18.5%; in test [9] it was -14.5%.
With `Cc1n[nH]c(C)c1C1CCCN1C(=O)CNC(=O)C(C)(C)C` (stereo not given), the Percent Effect in test [1] was -0.905%; in [2], 8.22%; in test [3] it was 0.299%; in test [4], 14%; in the test with Trypanosoma cruzi, 2.74%; in test [5] it was 20.9%. The Percent Effect in test [6] is 11.5%; in the test listed under Homo sapiens, -2.46%; in [7], 0%; in [8], 5%; in test [9], -4.49%.
`Cn1cc2c(n1)C(CNC(=O)Cc1ccsc1)OCC2` (stereo not given): the Percent Effect was -4.65% in test [1]; 7.79% in [2]; -2.5% in [3]; -0.415% in test [4]; 4.83% with Trypanosoma cruzi; -7.1% in [5]. Further, the Percent Effect is 2.26% in [6]; 7.06% in the test filed under Homo sapiens; 2.12% in [7]; 3.85% in [8]; -6.29% in test [9].
For the molecule `COc1ccsc1C(=O)N1CCCC(n2nc(C)nc2C)C1` (stereo not given), the Percent Effect in [1] is 0.303%; in test [2], 0%; in test [3], -4.74%; in [4] it was -3.48%; in the test with Trypanosoma cruzi, -6.89%; in test [5] it was 2.66%. For the same molecule, the Percent Effect in test [6] is -1.72%; in the test listed under Homo sapiens, 6.32%; in test [7], 6.4%; in test [8], 3.8%; in test [9], 1.65%.
With `c1ccc2cc(OCCN3CCOC(Cn4cncn4)C3)ccc2c1` (stereo not given), the Percent Effect in [1] was -4.49%; in [2], 6.33%; in test [3], -0.381%; in test [4], 14%; in the test with Trypanosoma cruzi it was 2.77%; in [5], -1.5%. For the same molecule, the Percent Effect in test [6] is 10.3%; in the test listed under Homo sapiens it was 5.72%; in [7] it was 4.17%; in test [8] it was 10.1%; in test [9], -6.36%.
As to `CC(C)c1nc2n(n1)CC(NCc1ccncc1)CC2` (stereo not given), the Percent Effect in test [1] is -3.2%; in [2], 5.26%; in test [3], -3.06%; in test [4] it was -0.0553%; in the test on Trypanosoma cruzi, 2.63%; in test [5], -5.92%. Further, the Percent Effect in test [6] was 4.12%; in the test listed under Homo sapiens it was 3.22%; in [7], 2.13%; in [8] it was 5.2%; in [9] it was -1.54%.
